Compounds with a hit are over-represented: about 6.9% of the library has one in this group of screens.
MPTP block: blocks calcium-induced mitochondrial swelling. isolated mouse mitochondria, Ca2+ swelling absorbance, 30 min. inhibition, % at 10 µM. 360,000 compounds, 1.4% hits. AID 602449;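 active = inhibition of 50% or more, scaled per plate between neutral and stimulator controls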;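 also: 0% = DMSO wells given calcium and 100% = 1 mM EGTA wells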
Beta cell apopt: blocks beta cell apoptosis; INS-1E cytokine-induced death, ATP luminescence, 48 h; percent of positive-control rescue, neutral wells zero; protection from apoptosis, % (test concentration not listed); 300,000 compounds, 0.8% hits;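 active = Every replicate reaches about 75%, or at least half do and their mean reaches it too, limit read from the data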;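 also: 0% = cytokine-treated negative control wells and 100% = positive control rescue; higher means more ATP so stronger rescue from cytokine killing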
Mdm2-MdmX inh: disrupts the human Mdm2-MdmX interaction | O15151+Q00987 | SaOS-2 split-luciferase Mdm2/MdmX complementation, luminescence | inhibition, % at 8 µM | 330,000 compounds, 3% hits;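 active = inhibition of at least 50% at 8 µM in the primary screen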
Target sequence (O15151 whole entry, looked up): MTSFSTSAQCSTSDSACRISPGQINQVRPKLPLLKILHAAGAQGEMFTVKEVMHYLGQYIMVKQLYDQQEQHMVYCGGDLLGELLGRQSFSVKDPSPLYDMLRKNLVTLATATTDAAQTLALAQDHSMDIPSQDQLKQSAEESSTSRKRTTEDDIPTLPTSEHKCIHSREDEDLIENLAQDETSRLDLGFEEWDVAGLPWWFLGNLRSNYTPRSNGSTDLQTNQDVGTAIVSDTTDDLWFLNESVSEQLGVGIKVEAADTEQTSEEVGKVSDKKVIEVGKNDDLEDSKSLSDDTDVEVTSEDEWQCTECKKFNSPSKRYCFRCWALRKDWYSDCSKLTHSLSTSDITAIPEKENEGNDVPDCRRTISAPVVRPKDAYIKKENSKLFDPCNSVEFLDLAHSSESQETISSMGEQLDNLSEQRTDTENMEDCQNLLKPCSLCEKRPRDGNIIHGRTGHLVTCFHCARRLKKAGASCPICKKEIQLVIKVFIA
Target sequence (Q00987 whole entry, looked up): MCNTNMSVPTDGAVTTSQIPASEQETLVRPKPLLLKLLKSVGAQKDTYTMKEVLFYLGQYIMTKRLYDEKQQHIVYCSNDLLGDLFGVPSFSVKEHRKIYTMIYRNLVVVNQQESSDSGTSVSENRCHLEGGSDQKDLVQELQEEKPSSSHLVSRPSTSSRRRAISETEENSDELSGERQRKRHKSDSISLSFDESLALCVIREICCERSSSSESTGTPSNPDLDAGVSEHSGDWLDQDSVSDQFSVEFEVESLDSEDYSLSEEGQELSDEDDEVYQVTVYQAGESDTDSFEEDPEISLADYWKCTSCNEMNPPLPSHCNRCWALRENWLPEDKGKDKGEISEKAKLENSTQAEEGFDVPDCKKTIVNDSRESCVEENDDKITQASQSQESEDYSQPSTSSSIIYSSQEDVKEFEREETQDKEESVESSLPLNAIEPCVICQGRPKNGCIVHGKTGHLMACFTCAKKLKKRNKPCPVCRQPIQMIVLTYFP
SKKanGAS inh: SKKanGAS growth inhibition; S. pyogenes SKKanGAS, kanamycin growth, BacTiter-Glo, 6 h; inhibition, % at 7.5 µM; AID 1662; 300,000 compounds, 1.3% hits;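 active = mean replicate score, as percent of positive control median, at least 50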;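 also: strain carries kanamycin resistance gene driven by streptokinase promoter and grows in 40 µg/ml kanamycin; loss of luminescence reflects streptokinase promoter inhibition or plain growth inhibition; 0% = median of DMSO wells and 100% = positive control at its reference dose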
CSC inhib: blocks cancer stem cells; cancer stem cell-like cells viability, luminescence; inhibition, % at 7.5 µM; 300,000 compounds, 1.1% hits; in the data active = inhibition above about 75%; tested in HMLE shEcad cells
NR3A LBD binder: modulators (binders) of human NR3A ligand-binding domain. NR3A LBD differential scanning fluorimetry, Tm shift; 0% = protein alone, 100% = glycine-bound protein. Tm shift relative to glycine control, % at 25 µM. 340,000 compounds, 2.5% hits. AID 1259313;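 active = melting temperature shift of at least 10% of the positive control shift, at one fixed dose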
Mdm2-MdmX conf: confirmation of human Mdm2/MdmX interaction inhibitors. shares compounds with Mdm2-MdmX inh. Mdm2-MdmX binding, luminescent assay. inhibition, % at 8 µM. 10,000 compounds, 55% hits. AID 489028; in the data active = inhibition above about 40%
Full FLuc ctr: full-length luciferase inhibition in Mdm2/MdmX counter-screen. SaOS-2 full-length luciferase counterscreen, luminescence. shares compounds with Mdm2-MdmX inh. 6,200 compounds, 77% hits. inhibition, % at 8 µM;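 active = mean inhibition at 8 µM reaching about 37%, which flags the compound as non-specific, limit read from the data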;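 also: p53-null SaOS-2 cells with luciferase driven by a doxycycline-inducible promoter; compound on cells about two nights before reading with doxycycline added after day one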
The depositor's hits bear a star; / = no result given.

SMILES | MPTP block | Beta cell apopt | Mdm2-MdmX inh | SKKanGAS inh | CSC inhib | NR3A LBD binder | Mdm2-MdmX conf | Full FLuc ctr
CCCCC(=O)N(C)c1c(C)nc2ccc(C(=O)NCc3ccccc3OC)cn12 | -1.0 | / | / | / | / | / | / | /
Cc1cc(C(=O)Nc2cccc3ccccc23)c(C)o1 | 0.4 | -2.8 | 10.2 | -0.2 | -8.2 | 1.3 | / | /
COc1ccccc1NC(=O)c1cnc(Nc2ccccc2OC)c2ccccc12 | 1.7 | 25.8 | 52.2* | 2.4 | 66.4 | -26.2 | 57.8* | 66.1*
Cc1nc(Nc2ccncc2)c2oc3ccccc3c2n1 | -1.5 | 47.0 | 72.5* | -5.7 | -1.8 | 0.1 | 54.8* | 47.5*
CC[C@]12c3[nH]c4ccc(Cl)cc4c3CCN1C(=O)[C@@H](CC(=O)NCC13CC4CC(CC(C4)C1)C3)C[C@@H]2C(=O)N1CCN(C(=O)c2ccco2)CC1 | -1.3 | / | 86.6* | / | / | 1.6 | 40.7* | 38.3*
CCCCCCCCCn1ccc(=N)cc1 | 36.9 | 116.3* | 91.2* | 4.7 | 6.8 | 0.0 | 80.5* | 23.6
CCc1nc(Nc2ccncc2)c2oc3ccccc3c2n1 | 0.1 | 6.0 | 63.2* | -0.4 | 7.8 | 2.0 | 78.6* | 31.6
CC(C)[C@H](NC(=O)[C@@H]1Cc2ccccc2CN1)C(=O)Nc1ccc2c(c1)OCO2 | -0.4 | -1.2 | -5.5 | 11.2 | 16.8 | -0.9 | / | /
COc1ccc(F)cc1C(=O)C1CCCN(Cc2c[nH]c3ccccc23)C1 (stereo not given) | 3.8 | -2.8 | 52.8* | -3.7 | 7.4 | -0.8 | 27.4 | /
Cc1cc(NC(=O)c2cccnc2)ccc1Br | 0.7 | 37.7 | -12.7 | -0.4 | -1.8 | 0.7 | / | /
CC(=O)NN1C(=O)/C(=C\c2ccc(O)cc2)SC1=S | 0.7 | 6.8 | -6.6 | 4.5 | -9.3 | 0.2 | / | /
CCOC(=O)C1CCN(S(=O)(=O)c2c(Cl)ccc3nonc23)CC1 | -1.9 | 47.7 | 100.4* | -10.3 | 1.8 | / | 97.7* | 0.8
CC[C@]12c3[nH]c4cc(-c5ccco5)ccc4c3CCN1C(=O)[C@@H](CC(=O)NCC13CC4CC(CC(C4)C1)C3)C[C@@H]2C(=O)N1CCN(C(=O)C2CC2)CC1 | -0.9 | / | 78.2* | / | / | -1.1 | -14.3 | /
CCOC(=O)CSc1ccc(-c2nc3ccccc3[nH]2)cn1 | 0.5 | 6.5 | -1.3 | 1.4 | / | -6.0 | / | /
CCOC(=O)c1c(NC(=O)COc2ccccc2F)sc2c1CC(C)(C)NC2(C)C | 0.3 | / | 83.5* | -4.0 | 45.0 | -2.3 | 71.8* | 63.3*
C=C1CCN([C@@H](Cc2ccccc2)C(=O)NCCCc2ccccc2)S(=O)(=O)c2ccccc21 | 1.1 | / | 3.9 | 12.0 | -3.0 | 1.3 | / | /
CCOC(=O)/C=c1\s/c(=C\c2ccc3cc(OC)ccc3c2)c(=O)n1CC(=O)NCc1ccc2c(c1)OCO2 | 1.8 | -1.4 | 79.4* | 2.6 | 9.3 | 1.1 | 13.8 | /
COc1cc(-c2cc(C(=O)Nc3cccc(C(C)=O)c3)c3ccccc3n2)cc(OC)c1OC | 0.6 | / | 60.9* | 20.6 | 12.9 | -1.6 | 39.6 | 81.9*
COc1cc(OC)c2cc(C(=O)N/N=C/c3cccc(OC)c3O)[nH]c2c1 | 16.9 | 97.1* | 68.8* | 21.2 | 125.5* | -15.3 | 61.6* | 33.8
O=C(CCNC(=O)C1CCN(S(=O)(=O)c2ccc(F)cc2)CC1)NCc1ccccc1Cl | -0.4 | -2.3 | -14.2 | -0.8 | 5.8 | -2.9 | / | /
Cc1ccc(N=Nc2c(N)[nH]n3c(=O)cc(-c4ccccc4)nc23)cc1 | 5.5 | 5.6 | 49.6 | / | / | -1.4 | / | /
COc1ccc(NC(=O)CC2Nc3cc(C)c(C)cc3NC2=O)c([N+](=O)[O-])c1 (stereo not given) | 10.5 | 19.5 | 88.4* | 12.5 | 53.3 | 1.4 | 6.8 | /
COc1ccc2c(c1)[nH]c1c(=O)n(/N=C/C3C(C)C=C(C)CC3C)c(=O)[nH]c12 (stereo not given) | 2.9 | 53.5 | 69.3* | -0.3 | 100.4* | 2.0 | 12.8 | /
COc1cc2c(cc1OC)CN(C(C)C(=O)N1CCc3ccccc31)CC2 (stereo not given) | -8.8 | 2.5 | 52.0* | -7.3 | -1.3 | -1.1 | 34.4 | 84.1*
Cc1ccc(N(CC(=O)Nc2cc(Cl)ccc2Oc2ccccc2)S(C)(=O)=O)cc1C | 0.9 | -2.0 | 52.2* | 22.5 | 10.8 | -25.8 | 2.0 | /
SMILES | MPTP block | Beta cell apopt | Mdm2-MdmX inh | SKKanGAS inh | CSC inhib | NR3A LBD binder | Mdm2-MdmX conf | Full FLuc ctr
Cc1ccc(S(=O)(=O)NCC(=O)OCC(=O)N(C)C2CCCCC2)cc1 | -1.6 | -3.1 | 12.8 | / | -9.3 | 0.1 | / | /
O=C(NNc1c2ccccc2nc2ccccc12)C(O)c1ccccc1 (stereo not given) | 1.3 | 7.0 | 78.5* | 10.6 | -8.0 | -2.1 | 81.8* | 34.4
COc1ccc(Nc2nnc(SCC(=O)NC(=O)Nc3ccc4c(c3)OCCO4)s2)cc1 | 3.9 | -2.4 | 62.4* | -1.6 | 18.5 | 4.2 | -4.2 | /
N#CC(C#N)=c1ccc2c(c1)N1C(c3ccccc3)=CC(c3ccccc3)C3CCCCC31N=2 (stereo not given) | 4.4 | 0.0 | 60.9* | 17.5 | 5.8 | -1.1 | 32.1 | /
O=C1NC[C@H](CCCCN2C[C@H](Cc3ccccc3)N(CCC3CCCCC3)C(=O)C2=O)N(CC2CCCCC2)C1=O | -6.5 | / | / | / | / | / | / | /
COCCNC(=O)Nc1ccc2c(c1)N(C)C(=O)CS2 | 0.4 | 0.3 | -2.9 | -0.5 | -10.6 | 1.4 | / | /
O=C(N/N=C/c1cn(-c2ccccc2)nc1-c1cccs1)c1ccccc1F | 2.4 | 7.5 | 25.7 | 15.9 | 52.5 | 4.2 | / | /
Cc1ccc(-n2c(SCC(=O)N3CCOCC3)nnc2-c2ccncc2)cc1C | 0.2 | 4.0 | -17.5 | 2.8 | -14.1 | 0.3 | / | /
O=C(CCCc1ccccc1)Nc1ccc(Br)cc1F | 5.1 | -6.8 | -2.8 | 2.1 | 19.6 | -1.8 | / | /
COc1cc(CC(=O)OCC(=O)N2C(C)CCCC2C)cc(OC)c1OC (stereo not given) | -0.3 | 0.7 | -2.7 | 1.3 | -4.6 | -2.7 | / | /
COc1ccc(C2c3ccc4ccccc4c3Oc3ncn(CCN4CCOCC4)c(=N)c32)cc1 (stereo not given) | -4.0 | / | 74.6* | 3.9 | 10.5 | -2.7 | 54.9* | 52.7*
O=C(Cc1ccccc1)N/N=C/c1cc(Br)cc(Cl)c1O | 21.5 | / | 58.6* | 97.3* | 20.3 | 6.1 | 68.4* | 29.2
COc1cc(NC(=O)c2ccccc2Cl)c2ncccc2c1 | 0.7 | -1.2 | 56.8* | 4.9 | 51.0 | -3.0 | 50.5* | 51.5*
CCOC(=O)C1=C(C)N=c2s/c(=C3/C(=O)Nc4ccccc43)c(=O)n2C1c1ccc(C)cc1 (stereo not given) | -0.6 | 0.0 | 70.3* | 23.8 | 2.5 | -6.4 | 13.3 | /

Bioassay records (PubChem)
